A selection: hits, their analogues and other compounds. The true share with any hit is near 9.2%.
LMNA splice mod = LMNA splicing modulation | Potency, µM (series often up to 46.1 µM), most hits filed as inhibitors | HeLa LMNA splicing GFP/RFP minigene ratio, 48 h | AID 1487 | 0.01% of 200,000 active; active = well fitted inhibition curve with a large enough effect in the signal ratio, with a control signal flat, not every such curve was filed as active; inconclusive = small, poorly fitted or top-dose-only effect, or effect the other way, or a change in a side signal; the % refers to the signal ratio
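S3 HeLa cells stably expressing lamin A-EGFP splicing minigene plus DsRed2, 600 cells/well, 48 h compound exposure at 37C. Laser-scanning cytometry; analysed as GFP (500-530 nm)/RFP (575-640 nm) total intensity ratio; 0.5% DMSO vehicle.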
HTT ATP protect = Huntington cell model cytoprotection by ATP luminescence | AID 1471 | 0.14% of 230,000 active | Potency, µM (series often up to 56.4 µM), usual class: activators | PC12 HTT-Q103 induced, cytoprotection, ATP luminescence, 40 h; active = well fitted curve in the direction sought with a large enough effect; inconclusive = small, poorly fitted or top-dose-only effect, or another doubt; inactive = no such curve, though single readings can be large; an effect the other way counts as inactive or inconclusive; note: nearly all actives have a fitted effect of over 45% in size
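Huntington model: PC12 line, ecdysone-inducible HTTQ103 exon1–GFP, tebufenozide 100 nM. Test articles in a dose series. Endpoint luminescence from cellular ATP.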
HTT aggregate = reduces HttQ103-GFP aggregates in PC12 cells; PC12 HttQ103-GFP aggregates, Acumen cytometry, 40 h; Potency, µM (top dose mostly 46.1 µM), most hits filed as inhibitors; 1.1% of 220,000 active; active = well fitted curve in the direction sought with a large enough effect; inconclusive = small, poorly fitted or top-dose-only effect, or another doubt; inactive = no such curve, though single readings can be large; an effect the other way counts as inactive or inconclusive; note: nearly all actives have a fitted effect of over 60% in size
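Steps: seed 1500 PC12 HTTQ103-GFP cells/well; add tebufenozide, 100 nM final; add compound titration; add ATPLite reagent; quantify GFP aggregates by laser scanning cytometry.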
ALDH1A1 inh = inhibitors of human aldehyde dehydrogenase 1A1; Purified ALDH1A1, NADH fluorescence, propionaldehyde substrate; Potency, µM (doses to about 75.3 µM), hits mostly inhibitors; 7.3% of 220,000 active
JMJD2E inh = blocks human JMJD2E demethylase activity; B2RXH2; JMJD2E catalytic domain, FDH-coupled NADH fluorescence (FDH is formaldehyde dehydrogenase); Potency, µM (titrated, usually from 57.1 µM), hits mostly inhibitors; 1.6% of 230,000 active; AID 2147; note: nearly all actives have a fitted effect of over 50% in size
Target sequence (B2RXH2 1-337 limits assumed): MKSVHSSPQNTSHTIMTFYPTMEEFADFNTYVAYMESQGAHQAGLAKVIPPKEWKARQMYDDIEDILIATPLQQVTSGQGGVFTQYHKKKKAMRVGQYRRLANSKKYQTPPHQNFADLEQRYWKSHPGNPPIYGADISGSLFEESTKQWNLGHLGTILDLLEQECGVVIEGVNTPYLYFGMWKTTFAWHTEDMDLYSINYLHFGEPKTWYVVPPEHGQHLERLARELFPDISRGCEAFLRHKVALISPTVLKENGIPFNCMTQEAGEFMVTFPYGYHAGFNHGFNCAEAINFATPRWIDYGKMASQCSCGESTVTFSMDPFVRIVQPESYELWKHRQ
HPGD inh = blocks human HPGD enzyme activity. P15428. purified HPGD, NADH fluorescence kinetic, PGE2 substrate. Potency, µM, usual class: inhibitors. 4.3% of 150,000 active. AID 894
Target sequence (P15428 whole entry, looked up): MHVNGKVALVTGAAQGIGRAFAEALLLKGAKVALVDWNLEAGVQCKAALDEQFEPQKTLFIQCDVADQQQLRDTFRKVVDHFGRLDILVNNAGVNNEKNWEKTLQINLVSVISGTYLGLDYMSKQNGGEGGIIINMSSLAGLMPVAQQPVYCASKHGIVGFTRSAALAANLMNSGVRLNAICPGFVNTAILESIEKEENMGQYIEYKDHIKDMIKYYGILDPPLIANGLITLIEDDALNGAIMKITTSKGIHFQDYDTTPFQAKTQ
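NADH formation kinetics: reaction with 30 uM PGE2 and 1 mM NAD+ (final), 20 nM enzyme, Tris-HCl pH 8 with Tween 20, after 15 min compound preincubation at room temperature. Fluorescence change, last versus first of five reads.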
Of the large screens only hits and unclear results are named; the others gave an inactive call. Unless noted, calls come from the whole dose curve; as a rule, active = well fitted inhibition curve with a large enough effect (not every such curve was filed as active); inconclusive = small, poorly fitted or top-dose-only effect, or another doubt; inactive = no such curve, though single readings can be large or run the other way.

CC1CCN(C(=O)C2CCN(CCCc3ccccc3)CC2)CC1	ALDH1A1 inh inconclusive
COc1ccc(S(=O)(=O)CCC(=O)NCCc2ccc(C)cc2)cc1	ALDH1A1 inh 25µM
O=C(NCc1ccco1)/C(=C\c1ccco1)NC(=O)c1ccc(Br)o1	HTT aggregate inconclusive, ALDH1A1 inh 28µM, HPGD inh inconclusive
CCn1c(C(=O)NCc2cccnc2)cc2sc(Cl)cc21	HPGD inh 15.8µM
CN(Cc1ccccc1)C(=S)NC(=O)c1ccc(-c2ccccc2)cc1	ALDH1A1 inh inconclusive, HPGD inh 14µM
CC(C)OCCCNC(=O)CCCN1C(=O)CCn2nc(-c3cccn3C)cc21	none (no result: HTT ATP protect, HTT aggregate, ALDH1A1 inh, JMJD2E inh, HPGD inh)
CC(C)(C)c1ccc2c(S(=O)(=O)O)c(C(C)(C)C)ccc2c1	none (no result: LMNA splice mod, ALDH1A1 inh, JMJD2E inh, HPGD inh)
Cc1cc2c(cc1NC(=O)c1ccc(C(C)(C)C)cc1)n(C)c(=O)c(=O)n2C	none (no result: HTT ATP protect, HTT aggregate, ALDH1A1 inh, JMJD2E inh, HPGD inh)
CN(C)c1ccc(C(=O)/C=C/c2ccc(Br)cc2)cc1	none (no result: HTT ATP protect)
CCS(=O)(=O)N1CCCC(C(=O)NCc2ccc3c(c2)OCO3)C1 (stereo unspecified)	none
COc1ccc(NC(=O)CN2CCN(c3ccccc3)CC2)cc1	none (no result: HPGD inh)
Cc1ccc(NC(=O)C(Nc2cccc(C)c2)c2ccccc2)cc1 (stereo unspecified)	LMNA splice mod inconclusive, ALDH1A1 inh 28.2µM
Cc1cccc(Cc2cnc(N3C(=N)SC(C)C3=O)s2)c1 (stereo unspecified)	LMNA splice mod inconclusive, HTT aggregate 22µM (no result: HPGD inh)
CCOC(=O)OCC1OC(CCc2ccccc2)CCC1Oc1ccc(OC)cc1 (stereo unspecified)	HTT ATP protect inconclusive (no result: LMNA splice mod, HTT aggregate, JMJD2E inh, HPGD inh)
COc1ccc(/C=C(\C#N)C(=O)OC2CCOC2=O)cc1 (stereo unspecified)	LMNA splice mod inconclusive, ALDH1A1 inh 18µM, JMJD2E inh inconclusive (no result: HPGD inh)
CC(C)=CCc1c2c(c3occ(-c4ccc(O)c(O)c4)c(=O)c3c1O)C=CC(C)(C)O2	JMJD2E inh inconclusive (no result: LMNA splice mod, HTT aggregate)
Cc1ccc(Cn2ncc(Cl)c(Cl)c2=O)cc1	HTT aggregate inconclusive, ALDH1A1 inh 25µM
CC(=O)NNc1cccc(Cl)n1	ALDH1A1 inh inconclusive
O=C1C=C(c2cccs2)C[C@H](c2ccccc2)[C@H]1n1nnc([N+](=O)[O-])n1	LMNA splice mod inconclusive, ALDH1A1 inh 7.9µM, JMJD2E inh inconclusive
COc1cccc(CN(Cc2ccco2)c2cnc(S(C)(=O)=O)nc2C(=O)Nc2cccc(Cl)c2C)c1	none (no result: HTT ATP protect, HTT aggregate, ALDH1A1 inh, JMJD2E inh, HPGD inh)
Cc1ccc(-c2noc(C3CCCN(C(=O)c4ccccc4)C3)n2)o1 (stereo unspecified)	ALDH1A1 inh 14µM
CCOC(=O)c1sc(NC(=O)COC(=O)CNC(=O)c2ccco2)c(C(=O)OCC)c1C	LMNA splice mod inconclusive, ALDH1A1 inh 28.2µM, JMJD2E inh inconclusive
Cc1oc2cc(O)ccc2c(=O)c1N1C(=O)c2ccccc2C1=O	none (no result: HPGD inh)
Cc1cc(C)c(C)c(C(=O)CSc2nnc(C)c(=O)[nH]2)c1C	none
COc1ccc(C=O)cc1Cn1ccnc1C	none (no result: LMNA splice mod, HPGD inh)
COc1ccc(-n2nnnc2SCC(=O)Nc2cccc(NC(C)=O)c2)cc1OC	HPGD inh inconclusive
Cc1cc(Cl)c(S(=O)(=O)N2CCSCC2)cc1OCC(=O)NC1CCCCC1	LMNA splice mod inconclusive, ALDH1A1 inh 7.9µM
CC(C)(C)c1ccc(/C=C/C(=O)c2ccc(NC3=NCCCS3)cc2)cc1	LMNA splice mod inconclusive, HPGD inh 20µM
CC(Sc1nnc(-c2cccs2)n1-c1ccccc1)C(=O)NCc1ccc2c(c1)OCO2 (stereo unspecified)	none
Cc1ccc(C(=C2C3C=CC2C2C(=O)NC(=O)C32)c2ccc(C)cc2)cc1 (stereo unspecified)	ALDH1A1 inh 0.891µM
Clc1ccc(CN(Cc2ccccc2)C(c2cccs2)c2nnnn2C2CCCC2)cc1 (stereo unspecified)	LMNA splice mod inconclusive
CCCCCC(=O)/C=C/[C@H]1[C@H](O)CC(=O)[C@@H]1C/C=C\CCCC(=O)O	none (no result: LMNA splice mod, HTT aggregate)
Cc1cc(C)nc(SCNC(=O)c2ccccc2)n1	HPGD inh 14µM
COc1ccc(OC)c2[nH]c(=O)c(CCNS(=O)(=O)c3ccccc3)cc12	ALDH1A1 inh 7.1µM, JMJD2E inh inconclusive
CCCCCC(=O)N(O)C1CC(=O)N(c2ccccc2)C1=O (stereo unspecified)	LMNA splice mod inconclusive, HTT aggregate inconclusive, ALDH1A1 inh 0.79µM, HPGD inh 16µM
Cc1ccc(-c2ccc(/C=C3/NC(=O)NC3=O)o2)cc1[N+](=O)[O-]	LMNA splice mod inconclusive (no result: HTT ATP protect)
CCN(CC(=O)NCc1cccs1)C(=O)c1ccc(S(=O)(=O)N(C)C)cc1	none (no result: HPGD inh)
COc1ccc(C2=CC(=O)C=CC2=O)cc1	LMNA splice mod inconclusive, JMJD2E inh 14µM (no result: ALDH1A1 inh, HPGD inh)
CCCc1[nH]nc2c1C(c1ccccc1OC)C(C#N)=C(N)O2 (stereo unspecified)	ALDH1A1 inh inconclusive
Cc1ccc(S(=O)(=O)N2C(=O)C(c3ccccc3)SC2=Nc2ccccc2)cc1 (stereo unspecified)	ALDH1A1 inh 8.91µM, HPGD inh 10µM
CC1(C)O[C@H]2[C@@H](O1)[C@@H](On1nnc3ccc(Cl)cc31)O[C@@H]2[C@@H]1COC(C)(C)O1	none (no result: LMNA splice mod, HTT aggregate, JMJD2E inh)
CC(=O)c1ccc(NC(=O)CN(C)S(=O)(=O)c2cc3c(cc2Cl)NC(=O)CO3)cc1	none (no result: HTT ATP protect, HTT aggregate, ALDH1A1 inh, JMJD2E inh, HPGD inh)
Fc1ccc(-c2nnc(CN3CCN(c4ncc(C(F)(F)F)cc4Cl)CC3)o2)cc1	LMNA splice mod inconclusive, HTT aggregate 13µM, ALDH1A1 inh inconclusive
CCCCCC(=O)N(CN1C(=O)CCC1=O)c1ccccc1	none
CCCN(CC(=O)Nc1ccc(C(C)=O)cc1)CC(=O)Nc1ccccc1C	ALDH1A1 inh 14µM (no result: HPGD inh)
CN=c1scc(-c2ccccc2F)n1/N=C/c1ccc[nH]1	none (no result: HPGD inh)
O=S(=O)(NC(=S)NC1CCCCC1)c1ccccc1	ALDH1A1 inh 22µM (no result: LMNA splice mod, HPGD inh)
Cc1ccccc1OCC(=O)N/N=C/c1ccco1	none
